Laboratory results published in PubChem BioAssay AID1690 (NMMLSC, 2009).
Measured potencies and affinities stand elsewhere. The source made the active and inactive calls.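 Rule for the calls: active = combined score above 51, weighing potency under 20 µM and fitted curve span over 20%; inactive = the rest.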

Biological target: Broad substrate specificity ATP-binding cassette transporter ABCG2 (Homo sapiens) (UniProt Q9UNQ0)
Experiment: ABCG2 efflux pump inhibitors, dose response, Ig-MXP3 cells, flow cytometry (AID 1690)
Conditions: JC-1 efflux; series mostly up to 33.3 µM

Broad substrate specificity ATP-binding cassette transporter ABCG2 (Homo sapiens), sequence (Q9UNQ0 whole entry, looked up): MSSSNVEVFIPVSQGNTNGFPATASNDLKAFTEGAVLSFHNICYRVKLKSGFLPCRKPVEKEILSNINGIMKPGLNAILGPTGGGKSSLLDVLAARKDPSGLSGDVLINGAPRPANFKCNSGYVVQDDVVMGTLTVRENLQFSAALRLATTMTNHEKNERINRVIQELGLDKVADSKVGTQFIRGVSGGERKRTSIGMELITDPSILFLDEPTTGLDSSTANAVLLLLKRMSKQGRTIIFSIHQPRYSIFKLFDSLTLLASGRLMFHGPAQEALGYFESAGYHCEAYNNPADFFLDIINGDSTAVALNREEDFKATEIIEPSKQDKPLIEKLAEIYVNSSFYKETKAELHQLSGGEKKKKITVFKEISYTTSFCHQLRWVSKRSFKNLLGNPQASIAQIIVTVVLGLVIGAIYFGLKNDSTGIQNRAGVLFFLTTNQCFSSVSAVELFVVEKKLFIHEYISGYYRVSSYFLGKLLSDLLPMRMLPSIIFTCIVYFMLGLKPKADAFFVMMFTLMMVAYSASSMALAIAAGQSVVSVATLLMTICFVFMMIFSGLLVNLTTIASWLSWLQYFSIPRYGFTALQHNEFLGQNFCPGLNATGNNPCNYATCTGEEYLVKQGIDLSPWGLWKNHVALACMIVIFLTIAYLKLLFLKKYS

outcome, inactive:
CC(=O)Nc1ccc(Nc2ccc(S(=O)(=O)C(F)(F)F)cc2[N+](=O)[O-])cc1
CCN(CC)C1=CC2=CC(=C(C#N)C#N)CCC2CC1 (stereo unspecified)
COc1ccc(CCNC(=O)COC(=O)/C=C/c2ccc(OC)c(OC)c2)cc1
CCCCn1c(O)c(N=Nc2ccccn2)c2ccccc21
COc1ccccc1Nc1nc2nonc2nc1N1CCCCC1C (stereo unspecified)
N#CC(C#N)=C1C=C2C=C(N3CCCCCC3)CCC2CC1 (stereo unspecified)
COc1ccc(/C=N/NC(=O)c2cccnc2)cc1CN1CCN(c2ccc(F)cc2)CC1
CNc1nc2cc([N+](=O)[O-])c([N+](=O)[O-])cc2nc1NC
Cc1nc2cc(-c3cccc(F)c3)nn2c(N2CCN(C(=O)c3ccco3)CC2)c1C
CN1CCN(C2=CC3=CC(=C(C#N)C#N)CCC3CC2)CC1 (stereo unspecified)
COC(=O)c1cc(NC(=O)c2ccccc2)c(=O)oc1/C=C/Nc1ccc(Oc2ccccc2)cc1
CCN1/C(=C\C=C\c2oc3ccc4ccccc4c3[n+]2CC)Oc2ccc3ccccc3c21
CCOC(=O)c1sc2cc([N+](=O)[O-])cc(SCC(C)C)c2c1N
N#CC(C#N)=C1C=C2C=C(N3CCOCC3)CCC2CC1 (stereo unspecified)
CN(C)c1ccc(/C=C2\SC(=S)N(Nc3ncc(C(F)(F)F)cc3Cl)C2=O)cc1
CCCCN1/C(=C/c2ccc3ccccc3[n+]2CC)Sc2ccccc21
